Test [1] can be described thus: Viability qHTS for spleen associated tyrosine kinase inhibitor (SYKi) drug resistant MV4-11 cells (AID 1963824). Also: nearly all actives have a fitted effect of over 35% in size. The method in brief:
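CellTiter-Glo luminescence, read 10 min after reagent addition, reports viability after a 72 hr compound exposure. Cells are an MV4-11 line made resistant to SYK inhibition, seeded at 500 per well onto compound-containing plates.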
(In qHTS, concentration-response curves come from the screen itself.)

Test [2] in a line: Quantitative highthroughput screen to assess conditional lethalithy of NOMO1 cells grown in RPMI1640 with dialyzed fetal bovine serum (RPMI+ds) (AID 1963877). Also: nearly all actives have a fitted effect of over 30% in size.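 As to Viability: series mostly up to about 46 µM; 100% = DMSO control wells and 0% = empty wells.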 The method in brief:
(§1)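 Each medium arm—HPLM with 10% dialyzed FBS, or RPMI1640 with 5 mM glucose and 10% untreated or dialyzed FBS—was screened against an 11-point, 3-fold compound titration for 48 h at 37 °C, with CellTiter-Glo luminescence as endpoint.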

The nature of test [3]: Quantitative highthroughput screen to assess conditional lethalithy of NOMO1 cells grown in Human Plasma-Like Medium with dialyzed fetal bovine serum (HPLM+ds) (AID 1963878). Also: nearly all actives have a fitted effect of over 35% in size.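 As to Viability: 100% = DMSO wells and 0% = empty wells on each plate.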 The method in brief:
as §1

Test [4] can be described thus: Quantitative highthroughput screen to assess conditional lethalithy of P12 Ichikawa cells grown in Human Plasma-Like Medium with dialyzed fetal bovine serum (HPLM+ds) (AID 1963879). Also: nearly all actives have a fitted effect of over 35% in size. As to Viability: series mostly up to about 46 µM. The note with it: Potency: viability. The procedure, abridged: as §1
Test [5] is described as follows: Quantitative highthroughput screen to assess conditional lethalithy of P12 Ichikawa cells grown in RPMI1640 with dialyzed fetal bovine serum (RPMI+ds) (AID 1963880). Also: nearly all actives have a fitted effect of over 35% in size.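 As to Viability: 100% = DMSO wells and 0% = empty wells on each plate.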 As to conditions: Potency: P12-Ichikawa viability. The method in brief:
as §1

Test [6] is described as follows: Quantitative highthroughput screen to assess conditional lethalithy of P12 Ichikawa cells grown in RPMI1640 with untreated serum (RPMI+s) (AID 1963881). Also: nearly all actives have a fitted effect of over 35% in size.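 As to Viability: series mostly up to about 46 µM; 100% = DMSO wells and 0% = empty wells without cells.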 The note with it: Potency: viability. The method in brief:
as §1

The nature of test [7]: Quantitative highthroughput screen to assess conditional lethalithy of SEM cells grown in Human Plasma-Like Medium with dialyzed fetal bovine serum (HPLM+ds) (AID 1963882). Also: nearly all actives have a fitted effect of over 35% in size. As to Viability: series mostly up to about 46 µM. The method in brief: as §1
Test [8] is described as follows: Quantitative highthroughput screen to assess conditional lethalithy of SEM cells grown in RPMI1640 with unreated serum (RPMI+s) (AID 1963883). Also: nearly all actives have a fitted effect of over 35% in size.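 As to Viability: 100% = DMSO wells and 0% = empty wells without cells.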 The method in brief: as §1
Test [9] is described as follows: Quantitative highthroughput screen to assess conditional lethalithy of SEM cells grown in RPMI1640 with dialyzed fetal bovine serum (RPMI+ds) (AID 1963884). Also: nearly all actives have a fitted effect of over 35% in size.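 As to Viability: series mostly up to about 46 µM; 100% = DMSO control wells and 0% = empty wells without cells.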 The procedure, abridged:
as §1

A short description of test [10]: Cellular viability qHTS for adrenocortical cancer (ACC) cell line SW-13 (AID 1963989). Also: nearly all actives have a fitted effect of over 65% in size.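 As to activity (max response): cells grown in serum-free medium with ITS supplement; % is scaled to controls: 0 for no effect and ±100 for the full control effect.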 As to conditions: SW-13 ACC cells viability, CellTiter-Glo, 48 h; activity (max response): active compounds read low. The procedure, abridged:
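Here, serum-free SW-13 cultures were dosed up to 46 uM. Following 48 h, ATP-dependent luminescence (CellTiter-Glo) reported viable cells, and logistic modeling produced IC50 values.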

Test [11] in a line: Cellular viability qHTS for adrenocortical cancer (ACC) cell line NCI-H295R (AID 1963990). Also: nearly all actives have a fitted effect of over 60% in size. The procedure, abridged: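 Viability of NCI-H295R after 48 h of treatment (final up to 46 uM) measured through cellular ATP luminescence.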
The nature of test [12]: Quantitative highthroughput screen to assess conditional lethalithy of NOMO1 cells grown in RPMI1640 with untreated serum (RPMI+s) (AID 1963876). Also: nearly all actives have a fitted effect of over 35% in size.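 As to Viability: 100% = DMSO wells and 0% = empty wells without cells.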 The method in brief: as §1

“And” between values parts separate entries of the source, which are not always exact repeats. Equal values may be shown once. Results filed as inconclusive are left out. A number with no mark means an inactive call. The source made the active and inactive calls. Calls follow the shape of the dose curve; as a rule, active = well fitted curve in the direction sought with a large enough effect; inconclusive = small, poorly fitted or top-dose-only effect, or another doubt; inactive = no such curve, though single readings can be large; an effect the other way counts as inactive or inconclusive.
Potency is read from the fitted curve at half-maximal effect.

Consider `C[C@]12CC[C@@H]3c4ccc(O)cc4C[C@@H](CCCCCCCCCS(=O)CCCC(F)(F)C(F)(F)F)[C@H]3[C@H]1CC[C@H]2O` (stereo not given in full), for which the Potency in test [1] was 4.68 µM (active). The Potency entry in [2], in test [3], in test [4], in test [5], in test [6] and in test [7] was “inactive” in each case. Moreover, the Potency result in test [8], in test [9] and in test [11] was “inactive” each time. Moreover, in test [10], the activity (max response) was -14.8%.
With `CCCc1cc(=O)[nH]c(=S)[nH]1`, the Potency entry in test [1] and in [11] was “inactive” throughout. For the same compound, the Potency was 9.35 µM (active) in test [12], 10.5 µM (active) in [4], 16.6 µM (active) in test [5] and 14.8 µM (active) in [6]. For the same compound, in test [10], the activity (max response) is 3.86% and 14.9%.
Turning to `COc1cc2nccc(Oc3ccc(NC(=O)C4(C(=O)Nc5ccc(F)cc5)CC4)cc3)c2cc1OC`, the Potency was 0.0093 µM (active) in test [1], 20.9 µM (active) in [6], 12.6 µM (active) in test [10] and 10 µM (active) in [11]. Moreover, the Potency result in [12] was “inactive”.
`CN1CCc2c(n(Cc3ccc(C(=O)NO)cc3)c3ccccc23)C1`: the Potency was 18.6 µM (active) in [1], 26.4 µM (active) in test [7], 23.5 µM (active) in test [8] and 25.1 µM (active) in test [11]. In test [2], the Potency result was “inactive”.
Consider `COc1ccc2c(c1OC)C(=O)OC2[C@H]1c2c(cc3c(c2OC)OCO3)CCN1C` (stereo not given in full), for which the Potency in test [1] is 23.5 µM (active); in [2], 0.332 µM (active); in [3], 0.148 µM (active); in test [4] it was 0.469 µM (active); in [5] it was 0.59 µM (active); in test [6] it was 0.418 µM (active). The Potency was 0.235 µM (active) in test [7]; 0.118 µM (active) in [8]; 0.187 µM (active) in test [9]; 22.4 µM (active) in test [10]; 25.1 µM (active) in test [11].
As to `Cc1ccc(C(=O)Nc2ccc(Oc3cc4cnn(C)c4cc3-c3cn[nH]c3)c(F)c2)c(=O)n1-c1ccc(F)cc1`, the Potency is 0.0047 µM (active) in [1]; 9.33 µM (active) in [2]; 7.41 µM (active) in test [3]; 6.6 µM (active) in [4]; 7.41 µM (active) in test [5]; 6.6 µM (active) in test [6]. Also, the Potency is 0.295 µM (active) in [7], 0.467 µM (active) in test [8] and 0.234 µM (active) in [9]. Further, the activity (max response) in test [10] was -20.9%.
In the case of `CN(C)C(=O)[C@H](O)[C@H](Cc1ccccc1)NC(=O)c1cc2cc(Cl)ccc2[nH]1`, the Potency in [1] was 20.9 µM (active); in test [7], 2.09 µM (active); in test [8], 2.64 µM (active); in test [9] it was 2.35 µM (active). Also, the Potency result in test [12] is “inactive”.
On to `Cc1cc(Nc2nc(N[C@@H](C)c3ncc(F)cn3)ncc2Cl)n[nH]1`, for which the Potency is 1.05 µM (active) in [1]; 7.43 µM (active) in test [12]; 5.26 µM (active) in [7]; 1.05 µM (active) in test [8]; 2.64 µM (active) in [9]. In test [10], the activity (max response) is -20.7%.
In the case of `O=C(NCC1CCCCN1)c1cc(OCC(F)(F)F)ccc1OCC(F)(F)F` (stereo not given), the Potency entry in test [1], in test [9] and in test [11] was “inactive” in each case. Further, the Potency in test [12] was 0.332 µM (active); in [4] it was 1.87 µM (active); in [5], 2.96 µM (active); in test [6], 1.66 µM (active). For the same compound, in test [10], the activity (max response) was -4.23%.
For `CNC(=O)CN1CCC(Oc2cc3c(Nc4cccc(Cl)c4F)ncnc3cc2OC)CC1`, the Potency in test [1] is 11.6 µM (active); in test [12], 0.372 µM (active); in test [4], 2.64 µM (active); in test [5], 3.32 µM (active); in test [6], 2.09 µM (active); in test [10], 0.562 µM (active). For the same compound, the Potency result in [7] and in [11] was “inactive” in each case.
In the case of `CN(C(=O)c1ccc(F)cc1C(F)(F)F)C1CCN(c2nnc(-c3ccnn3C)c3ccccc23)CC1`, the Potency in test [1] was 18.4 µM (active). In addition, the Potency entry in test [12], in test [7], in test [8] and in test [11] was “inactive” throughout. In addition, the activity (max response) in test [10] was -13.3%.
For the compound `CCOC(=O)N1CCC(=C2c3ccc(Cl)cc3CCc3cccnc32)CC1`, the Potency in [1] is 8.41 µM (active); in [9], 11.8 µM (active); in test [10], 4.61 µM (active). Moreover, the Potency result in test [2], in [3], in test [4], in test [6], in test [7] and in test [8] was “inactive” throughout.
For `CC(C)C[C@@H](C(=O)N[C@H](C(=O)OC1CCCC1)c1ccccc1)[C@H](O)C(=O)NO`, the Potency in [1] was 0.0742 µM (active); in [2] it was 23.5 µM (active); in test [4] it was 20.9 µM (active); in test [11], 25.1 µM (active).
`NC(=O)c1ccc(-c2nc(-c3ccc4c(c3)OCO4)c(-c3ccccn3)[nH]2)cc1`: in test [1], the Potency is 11.6 µM (active). Besides, the Potency result in test [2], in [3], in [4], in test [5], in test [6] and in test [8] was “inactive” throughout. In addition, the Potency entry in test [9] and in [11] was “inactive” each time. The activity (max response) in test [10] was -5.02%.
